Measurements: PMC7862700, “An all-to-all approach to the identification of sequence-specific readers for epigenetic DNA modifications on cytosine”

Legend:
Experiment in all cases: DAPPL (digital affinity profiling via proximity ligation, sequencing); 10 mM Tris-HCl pH 7.5, 50 mM NaCl, 1 mM DTT, 4% glycerol, room temperature, 30 min; GST-TFs on glutathione beads, 16-mer random dsDNA library, 0.1% formaldehyde crosslink after washing; high values mean tight binding
FEV = target: T1, FEV (Homo sapiens, UniProt Q99581 1-238); settings: protein: recombinant; tags: N-terminal GST; dsDNA, one strand shown
T1 sequence: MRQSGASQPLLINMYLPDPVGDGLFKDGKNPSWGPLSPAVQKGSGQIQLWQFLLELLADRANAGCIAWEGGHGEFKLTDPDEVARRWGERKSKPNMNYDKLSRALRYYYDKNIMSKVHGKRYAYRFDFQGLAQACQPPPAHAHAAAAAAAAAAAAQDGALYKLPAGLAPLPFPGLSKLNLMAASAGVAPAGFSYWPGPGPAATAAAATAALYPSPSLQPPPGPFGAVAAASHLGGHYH
In short: (§1)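 Beads coated with glutathione captured GST-fused human transcription factors that had been expressed in yeast, and the factors were then given DNA barcodes and pooled with a tag-only sample. The pools were incubated with 200 nmole of a random double-stranded 16-mer DNA library in Tris/NaCl/DTT/glycerol buffer for 30 min at room temperature, washed, crosslinked with 0.1% formaldehyde and proximity-ligated with BsaI/T4 ligase at 37 °C for 1 h. PCR amplification and Illumina NextSeq500 sequencing came last. Binding signal is each hexamer's read frequency for a factor divided by its frequency for the tag-only sample.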

ETV5 = ETV5 (Homo sapiens, UniProt P41161 1-510); settings: protein: recombinant; tags: N-terminal GST; dsDNA, one strand shown
Chain of ETV5 (P41161 whole entry): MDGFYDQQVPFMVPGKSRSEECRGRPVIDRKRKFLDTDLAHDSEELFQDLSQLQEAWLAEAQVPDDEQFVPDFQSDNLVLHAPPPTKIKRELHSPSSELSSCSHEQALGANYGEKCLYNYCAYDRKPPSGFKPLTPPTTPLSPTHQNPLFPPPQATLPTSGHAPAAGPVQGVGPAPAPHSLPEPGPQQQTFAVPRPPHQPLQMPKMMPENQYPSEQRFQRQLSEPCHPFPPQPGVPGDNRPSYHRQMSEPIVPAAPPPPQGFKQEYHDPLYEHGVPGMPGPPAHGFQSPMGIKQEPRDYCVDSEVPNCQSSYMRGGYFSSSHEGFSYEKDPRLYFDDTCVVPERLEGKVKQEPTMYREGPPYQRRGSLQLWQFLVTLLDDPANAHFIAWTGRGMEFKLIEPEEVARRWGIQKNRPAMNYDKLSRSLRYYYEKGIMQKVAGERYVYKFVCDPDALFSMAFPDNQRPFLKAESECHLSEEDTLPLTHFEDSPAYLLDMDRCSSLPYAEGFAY
In short: as §1

HSF1 = HSF1 (Homo sapiens, UniProt Q00613 1-529); settings: protein: recombinant; tags: N-terminal GST; chain copies: 3; dsDNA, one strand shown
Chain of HSF1 (Q00613 whole entry): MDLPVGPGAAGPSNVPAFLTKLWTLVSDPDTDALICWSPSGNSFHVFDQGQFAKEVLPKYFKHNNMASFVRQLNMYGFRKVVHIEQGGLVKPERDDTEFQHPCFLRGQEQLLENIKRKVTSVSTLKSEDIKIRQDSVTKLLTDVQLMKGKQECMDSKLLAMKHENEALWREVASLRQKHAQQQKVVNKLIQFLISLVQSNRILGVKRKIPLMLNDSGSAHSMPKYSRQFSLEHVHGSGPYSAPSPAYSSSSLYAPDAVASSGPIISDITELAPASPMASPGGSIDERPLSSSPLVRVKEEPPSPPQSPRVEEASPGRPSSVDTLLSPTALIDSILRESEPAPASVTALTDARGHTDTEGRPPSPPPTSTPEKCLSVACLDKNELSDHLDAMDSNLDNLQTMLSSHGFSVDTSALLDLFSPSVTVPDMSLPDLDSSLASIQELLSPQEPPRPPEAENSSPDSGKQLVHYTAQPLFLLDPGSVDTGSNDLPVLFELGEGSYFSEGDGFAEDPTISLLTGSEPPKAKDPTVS
In short: as §1

SPIC = target: T2, SPIC (Homo sapiens, UniProt Q8N5J4 1-248); settings: protein: recombinant; tags: N-terminal GST; dsDNA, one strand shown
T2 sequence: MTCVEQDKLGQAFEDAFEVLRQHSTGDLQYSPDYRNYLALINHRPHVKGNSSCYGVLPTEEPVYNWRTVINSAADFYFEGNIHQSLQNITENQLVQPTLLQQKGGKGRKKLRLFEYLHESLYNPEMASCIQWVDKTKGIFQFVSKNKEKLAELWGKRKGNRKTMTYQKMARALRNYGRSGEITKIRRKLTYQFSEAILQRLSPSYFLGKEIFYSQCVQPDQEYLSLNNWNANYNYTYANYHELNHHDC
In short: as §1

ELF4 = ELF4 (Homo sapiens, UniProt Q99607 1-663); settings: protein: recombinant; tags: N-terminal GST; dsDNA, one strand shown
Chain of ELF4 (Q99607 whole entry): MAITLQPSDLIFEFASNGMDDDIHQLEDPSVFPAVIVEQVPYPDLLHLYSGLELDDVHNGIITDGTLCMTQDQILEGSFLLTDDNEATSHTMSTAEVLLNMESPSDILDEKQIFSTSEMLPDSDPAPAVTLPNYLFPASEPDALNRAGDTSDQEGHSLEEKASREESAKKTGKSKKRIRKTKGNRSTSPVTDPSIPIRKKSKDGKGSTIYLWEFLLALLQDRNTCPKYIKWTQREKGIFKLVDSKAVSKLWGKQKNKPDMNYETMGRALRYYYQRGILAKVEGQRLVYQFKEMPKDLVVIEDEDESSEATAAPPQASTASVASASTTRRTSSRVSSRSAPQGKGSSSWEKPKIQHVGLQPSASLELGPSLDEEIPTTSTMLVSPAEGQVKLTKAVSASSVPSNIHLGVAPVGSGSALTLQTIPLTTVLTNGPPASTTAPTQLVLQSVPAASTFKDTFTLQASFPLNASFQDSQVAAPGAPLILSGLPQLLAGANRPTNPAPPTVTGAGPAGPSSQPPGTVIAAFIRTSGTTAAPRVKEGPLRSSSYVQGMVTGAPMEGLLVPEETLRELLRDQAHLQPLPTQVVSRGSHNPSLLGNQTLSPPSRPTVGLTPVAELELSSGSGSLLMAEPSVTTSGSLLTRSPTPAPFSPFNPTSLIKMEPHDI
In short: as §1

ELK4 = target: T3, ELK4 (Homo sapiens, UniProt P28324-2 1-405); settings: protein: recombinant; tags: N-terminal GST; dsDNA, one strand shown
T3 sequence: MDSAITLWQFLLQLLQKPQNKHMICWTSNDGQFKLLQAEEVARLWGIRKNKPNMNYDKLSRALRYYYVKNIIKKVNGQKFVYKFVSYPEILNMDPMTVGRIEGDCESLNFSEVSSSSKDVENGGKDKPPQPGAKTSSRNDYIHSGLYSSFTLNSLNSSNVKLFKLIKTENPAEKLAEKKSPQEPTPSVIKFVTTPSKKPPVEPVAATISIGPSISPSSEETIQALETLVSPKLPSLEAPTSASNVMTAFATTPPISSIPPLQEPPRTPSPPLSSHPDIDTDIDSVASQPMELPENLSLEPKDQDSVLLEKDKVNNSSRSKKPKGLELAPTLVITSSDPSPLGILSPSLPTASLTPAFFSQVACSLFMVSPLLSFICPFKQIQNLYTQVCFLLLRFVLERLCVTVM
In short: as §1

ETV2 = target: T4, ETV2 (Homo sapiens, UniProt O00321 1-342); settings: protein: recombinant; tags: N-terminal GST; dsDNA, one strand shown
T4 sequence: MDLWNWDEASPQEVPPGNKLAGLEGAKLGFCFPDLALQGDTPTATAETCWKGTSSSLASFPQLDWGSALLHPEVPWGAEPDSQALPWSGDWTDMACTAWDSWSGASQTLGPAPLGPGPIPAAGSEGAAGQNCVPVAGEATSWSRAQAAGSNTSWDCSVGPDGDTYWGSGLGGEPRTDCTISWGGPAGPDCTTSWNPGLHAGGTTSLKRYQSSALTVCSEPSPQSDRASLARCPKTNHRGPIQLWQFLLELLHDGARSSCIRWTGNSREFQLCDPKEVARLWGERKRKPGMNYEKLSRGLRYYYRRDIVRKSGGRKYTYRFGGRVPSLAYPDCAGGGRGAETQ
In short: as §1

ELF3 = target: T5, ELF3 (Homo sapiens, UniProt P78545 1-371); settings: protein: recombinant; tags: N-terminal GST; dsDNA, one strand shown
T5 sequence: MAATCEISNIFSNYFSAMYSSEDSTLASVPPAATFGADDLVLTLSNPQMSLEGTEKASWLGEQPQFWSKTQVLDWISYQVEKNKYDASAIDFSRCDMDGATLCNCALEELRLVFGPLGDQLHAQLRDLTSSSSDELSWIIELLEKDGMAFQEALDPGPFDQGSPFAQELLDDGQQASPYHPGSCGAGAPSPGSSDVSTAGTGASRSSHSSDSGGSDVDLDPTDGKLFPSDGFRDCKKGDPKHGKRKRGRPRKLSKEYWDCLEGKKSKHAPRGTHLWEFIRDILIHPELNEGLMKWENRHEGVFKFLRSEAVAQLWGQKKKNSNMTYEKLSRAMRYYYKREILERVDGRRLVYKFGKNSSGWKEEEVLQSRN
In short: as §1

CRX = CRX (Homo sapiens, UniProt O43186 1-299); settings: protein: recombinant; tags: N-terminal GST; dsDNA, one strand shown
Chain of CRX (O43186 whole entry): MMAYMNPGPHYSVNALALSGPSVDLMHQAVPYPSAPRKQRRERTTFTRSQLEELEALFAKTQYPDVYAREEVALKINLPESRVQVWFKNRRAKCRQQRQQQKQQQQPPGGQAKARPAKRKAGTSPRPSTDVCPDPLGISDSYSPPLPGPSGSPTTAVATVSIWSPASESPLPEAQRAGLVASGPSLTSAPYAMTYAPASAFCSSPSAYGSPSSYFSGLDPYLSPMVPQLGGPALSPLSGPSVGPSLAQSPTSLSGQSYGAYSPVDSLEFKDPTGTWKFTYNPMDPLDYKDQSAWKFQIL
In short: as §1

ETV1 = ETV1 (Homo sapiens, UniProt P50549 1-477); settings: protein: recombinant; tags: N-terminal GST; dsDNA, one strand shown
Chain of ETV1 (P50549 whole entry): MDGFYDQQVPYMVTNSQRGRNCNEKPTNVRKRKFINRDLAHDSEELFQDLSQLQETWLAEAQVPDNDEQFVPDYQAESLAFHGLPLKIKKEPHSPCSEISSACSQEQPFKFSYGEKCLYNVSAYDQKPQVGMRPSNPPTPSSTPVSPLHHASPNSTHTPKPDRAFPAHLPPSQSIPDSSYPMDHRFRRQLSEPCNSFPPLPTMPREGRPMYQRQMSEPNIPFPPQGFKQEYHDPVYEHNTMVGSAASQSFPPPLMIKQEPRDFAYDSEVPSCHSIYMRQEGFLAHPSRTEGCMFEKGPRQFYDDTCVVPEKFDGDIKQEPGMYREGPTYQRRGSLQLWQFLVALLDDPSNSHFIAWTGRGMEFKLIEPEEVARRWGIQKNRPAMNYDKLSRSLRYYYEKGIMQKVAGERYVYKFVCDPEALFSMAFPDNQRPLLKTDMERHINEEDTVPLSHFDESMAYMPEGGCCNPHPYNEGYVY
In short: as §1

ERF = target: T6, ERF (Homo sapiens, UniProt P50548 1-548); settings: protein: recombinant; tags: N-terminal GST; dsDNA, one strand shown
T6 sequence: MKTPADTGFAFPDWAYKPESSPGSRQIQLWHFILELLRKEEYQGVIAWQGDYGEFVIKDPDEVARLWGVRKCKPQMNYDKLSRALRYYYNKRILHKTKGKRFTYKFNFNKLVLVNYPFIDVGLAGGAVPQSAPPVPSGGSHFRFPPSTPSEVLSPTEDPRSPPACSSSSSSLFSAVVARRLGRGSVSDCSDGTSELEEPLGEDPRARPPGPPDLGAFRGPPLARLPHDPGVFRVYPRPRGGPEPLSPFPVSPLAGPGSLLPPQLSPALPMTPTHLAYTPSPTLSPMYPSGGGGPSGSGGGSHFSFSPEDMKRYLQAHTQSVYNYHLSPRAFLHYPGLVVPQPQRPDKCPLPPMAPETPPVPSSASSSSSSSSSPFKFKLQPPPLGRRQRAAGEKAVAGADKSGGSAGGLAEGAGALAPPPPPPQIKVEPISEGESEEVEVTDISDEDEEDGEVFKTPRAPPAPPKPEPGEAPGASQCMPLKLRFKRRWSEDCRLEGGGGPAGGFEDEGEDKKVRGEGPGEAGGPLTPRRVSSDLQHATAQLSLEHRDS
In short: as §1

ETV3L = target: T7, ETV3L (Homo sapiens, UniProt Q6ZN32 1-361); settings: protein: recombinant; tags: N-terminal GST; dsDNA, one strand shown
T7 sequence: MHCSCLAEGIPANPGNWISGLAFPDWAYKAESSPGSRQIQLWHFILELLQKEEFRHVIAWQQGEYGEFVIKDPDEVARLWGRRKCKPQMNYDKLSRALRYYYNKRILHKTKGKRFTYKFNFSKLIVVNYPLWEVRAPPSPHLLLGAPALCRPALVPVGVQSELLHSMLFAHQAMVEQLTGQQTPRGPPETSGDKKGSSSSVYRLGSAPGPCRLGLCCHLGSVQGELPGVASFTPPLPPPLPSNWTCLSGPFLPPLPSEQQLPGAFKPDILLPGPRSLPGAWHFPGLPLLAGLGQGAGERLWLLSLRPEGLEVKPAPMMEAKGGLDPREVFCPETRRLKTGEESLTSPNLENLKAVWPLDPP
In short: as §1

ETS2 = target: T8, ETS2 (Homo sapiens, UniProt P15036 1-469); settings: protein: recombinant; tags: N-terminal GST; dsDNA, one strand shown
T8 sequence: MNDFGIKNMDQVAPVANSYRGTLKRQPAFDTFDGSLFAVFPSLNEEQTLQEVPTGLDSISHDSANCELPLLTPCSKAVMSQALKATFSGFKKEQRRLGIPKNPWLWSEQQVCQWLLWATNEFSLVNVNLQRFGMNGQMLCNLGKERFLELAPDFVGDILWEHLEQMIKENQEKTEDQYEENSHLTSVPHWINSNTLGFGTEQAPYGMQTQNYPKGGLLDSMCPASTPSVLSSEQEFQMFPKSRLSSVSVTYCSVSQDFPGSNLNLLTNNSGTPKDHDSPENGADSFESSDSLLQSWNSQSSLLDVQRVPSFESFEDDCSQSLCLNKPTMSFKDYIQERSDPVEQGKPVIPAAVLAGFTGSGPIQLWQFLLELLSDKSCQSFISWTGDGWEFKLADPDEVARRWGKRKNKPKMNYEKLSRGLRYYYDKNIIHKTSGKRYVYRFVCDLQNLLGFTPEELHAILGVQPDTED
In short: as §1

SPDEF = target: T9, SPDEF (Homo sapiens, UniProt O95238 1-335); settings: protein: recombinant; tags: N-terminal GST; dsDNA, one strand shown
T9 sequence: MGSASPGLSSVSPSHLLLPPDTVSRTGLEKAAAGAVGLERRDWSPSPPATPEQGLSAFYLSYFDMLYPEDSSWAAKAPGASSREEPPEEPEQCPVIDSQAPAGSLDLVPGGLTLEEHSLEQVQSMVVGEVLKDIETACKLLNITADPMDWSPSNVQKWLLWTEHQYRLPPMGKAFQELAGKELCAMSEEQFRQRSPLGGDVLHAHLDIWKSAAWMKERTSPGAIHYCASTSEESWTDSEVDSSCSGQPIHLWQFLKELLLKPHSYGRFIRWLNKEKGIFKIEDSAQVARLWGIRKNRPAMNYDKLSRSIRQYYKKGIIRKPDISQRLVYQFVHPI
In short: as §1

ETV7 = target: T10, ETV7 (Homo sapiens, UniProt Q9Y603 1-341); settings: protein: recombinant; tags: N-terminal GST; dsDNA, one strand shown
T10 sequence: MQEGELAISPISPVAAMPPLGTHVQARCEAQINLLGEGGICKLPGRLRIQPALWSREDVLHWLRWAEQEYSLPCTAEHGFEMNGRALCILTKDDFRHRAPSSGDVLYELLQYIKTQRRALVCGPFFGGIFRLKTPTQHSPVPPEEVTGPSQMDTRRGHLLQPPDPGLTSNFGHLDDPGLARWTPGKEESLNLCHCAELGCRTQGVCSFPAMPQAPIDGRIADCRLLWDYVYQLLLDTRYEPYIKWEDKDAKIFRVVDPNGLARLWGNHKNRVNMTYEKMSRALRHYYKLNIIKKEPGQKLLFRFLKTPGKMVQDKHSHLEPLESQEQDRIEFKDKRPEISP
In short: as §1

ELF5 = target: T11, ELF5 (Homo sapiens, UniProt Q9UKW6-2 1-255); settings: protein: recombinant; tags: N-terminal GST; dsDNA, one strand shown
T11 sequence: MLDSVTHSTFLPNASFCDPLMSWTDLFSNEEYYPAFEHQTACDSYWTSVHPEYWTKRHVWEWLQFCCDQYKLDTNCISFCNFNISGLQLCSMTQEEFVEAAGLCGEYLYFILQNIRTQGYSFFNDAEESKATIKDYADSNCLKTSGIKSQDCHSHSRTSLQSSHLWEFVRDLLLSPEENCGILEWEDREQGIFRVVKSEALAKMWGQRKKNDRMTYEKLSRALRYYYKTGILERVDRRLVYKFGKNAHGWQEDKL
In short: as §1

ETV3 = target: T12, ETV3 (Homo sapiens, UniProt P41162-2 1-143); settings: protein: recombinant; tags: N-terminal GST; dsDNA, one strand shown
T12 sequence: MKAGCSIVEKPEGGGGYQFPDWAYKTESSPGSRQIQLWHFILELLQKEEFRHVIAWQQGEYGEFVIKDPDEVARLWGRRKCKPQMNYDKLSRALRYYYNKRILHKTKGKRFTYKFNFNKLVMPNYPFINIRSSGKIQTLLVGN
In short: as §1

ETV6 = ETV6 (Homo sapiens, UniProt P41212 1-452); settings: protein: recombinant; tags: N-terminal GST; dsDNA, one strand shown
Chain of ETV6 (P41212 whole entry): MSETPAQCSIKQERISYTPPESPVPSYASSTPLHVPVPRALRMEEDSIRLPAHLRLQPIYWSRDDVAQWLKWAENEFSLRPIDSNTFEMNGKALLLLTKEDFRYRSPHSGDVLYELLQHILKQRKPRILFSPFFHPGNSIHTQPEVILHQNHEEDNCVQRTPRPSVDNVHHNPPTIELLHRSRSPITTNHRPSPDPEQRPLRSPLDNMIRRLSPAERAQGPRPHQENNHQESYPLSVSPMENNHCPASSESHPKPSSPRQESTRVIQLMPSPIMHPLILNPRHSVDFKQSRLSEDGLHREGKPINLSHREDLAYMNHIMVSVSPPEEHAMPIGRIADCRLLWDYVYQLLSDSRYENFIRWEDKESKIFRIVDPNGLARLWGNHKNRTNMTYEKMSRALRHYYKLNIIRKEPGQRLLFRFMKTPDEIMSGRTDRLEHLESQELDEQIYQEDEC
In short: as §1

In the case of TTTGAT, the binding signal (FEV) is reported as 1.17 fold enrichment (6-mer frequency, TF over GST control), the binding signal (ETV5) is reported as 1.23 fold enrichment (6-mer frequency, TF over GST control) and the binding signal (HSF1) is reported as 1.37 fold enrichment (6-mer frequency, TF over GST control). The binding signal (SPIC) was 1.26 fold enrichment (6-mer frequency, TF over GST control), the binding signal (ELF4) was 1.22 fold enrichment (6-mer frequency, TF over GST control) and the binding signal (ELK4) was 1.2 fold enrichment (6-mer frequency, TF over GST control). For the same sequence, the binding signal (ETV2) was 1.22 fold enrichment (6-mer frequency, TF over GST control), the binding signal (ELF3) was 1.18 fold enrichment (6-mer frequency, TF over GST control) and the binding signal (CRX) was 1.6 fold enrichment (6-mer frequency, TF over GST control). For the same sequence, the binding signal (ETV1) was 1.25 fold enrichment (6-mer frequency, TF over GST control), the binding signal (ERF) was 1.21 fold enrichment (6-mer frequency, TF over GST control) and the binding signal (ETV3L) was 1.28 fold enrichment (6-mer frequency, TF over GST control). The binding signal (ETS2) was 1.26 fold enrichment (6-mer frequency, TF over GST control), the binding signal (SPDEF) was 1.12 fold enrichment (6-mer frequency, TF over GST control) and the binding signal (ETV7) was 1.28 fold enrichment (6-mer frequency, TF over GST control). For the same sequence, the binding signal (ELF5) was 1.26 fold enrichment (6-mer frequency, TF over GST control), the binding signal (ETV3) was 1.32 fold enrichment (6-mer frequency, TF over GST control) and the binding signal (ETV6) was 1.26 fold enrichment (6-mer frequency, TF over GST control).
